Screening results deposited in PubChem by several laboratories.
ERb coact inh: blocks coactivator binding to human estrogen receptor beta; Q92731; TR-FRET ER-beta LBD / SRC1-Cy5 peptide binding; receptor agonist-loaded with 1 µM estradiol; inhibition, % at 25.6 µM; 86,000 compounds, 1.3% hits; AID 633;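 active means compounds whose percent inhibition of the receptor-coactivator binding signal exceeds about 50% in the single-dose screen, limit read from the data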;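 further: 0% = receptor plus peptide wells without compound and 100% = peptide-only wells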
ERa SRC1 pot: enhances coactivator binding to human estrogen receptor alpha. P03372. TR-FRET ERalpha-LBD/SRC-Cy5 coactivator binding, 2 h; 100 = basal binding, no effect. coactivator binding (% of control), % at 25.6 µM. 86,000 compounds, 1.3% hits. AID 639; in the data active means activity above about 200%;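 further: binding measured in presence of low estradiol as agonist stimulus; 0% = peptide alone without receptor and 100% = receptor with peptide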
ERa SRC1 inh: ER-alpha (human) coactivator binding inhibition; P03372; TR-FRET ER-alpha LBD / SRC-1 peptide, estradiol-bound; inhibition, % at 25.6 µM; 86,000 compounds, 1.7% hits; AID 629; in the data active means inhibition above about 50%;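 further: 0% = receptor plus peptide control and 100% = peptide only without receptor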
Candida biofilm: kills Candida albicans biofilms. C. albicans biofilm + clotrimazole, Alamar Blue. inhibition, % at 6 µM. 85,000 compounds, 0.14% hits. AID 834;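 active means inhibition above 20%; inactive means inhibition below 20%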;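 further: preformed 24 hr biofilms exposed to compound for 48 hr; 0% = biofilm without compound and 100% = blank killed by clotrimazole plus chlorhexidine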
Smad3 FoxH1 inh: Smad3 (human) transcription factor binding inhibition; P84022; TR-FRET Smad3/Dy647-FoxH1 peptide binding, europium anti-His; inhibition, % at 25 µM; 88,000 compounds, 0.29% hits; AID 630;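 active means compounds that reduce the energy-transfer binding signal between the protein and its labelled peptide by more than half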;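 further: 0% = Smad3 plus labelled peptide maximal FRET and 100% = peptide-only background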
Target sequence (P84022 whole entry, looked up): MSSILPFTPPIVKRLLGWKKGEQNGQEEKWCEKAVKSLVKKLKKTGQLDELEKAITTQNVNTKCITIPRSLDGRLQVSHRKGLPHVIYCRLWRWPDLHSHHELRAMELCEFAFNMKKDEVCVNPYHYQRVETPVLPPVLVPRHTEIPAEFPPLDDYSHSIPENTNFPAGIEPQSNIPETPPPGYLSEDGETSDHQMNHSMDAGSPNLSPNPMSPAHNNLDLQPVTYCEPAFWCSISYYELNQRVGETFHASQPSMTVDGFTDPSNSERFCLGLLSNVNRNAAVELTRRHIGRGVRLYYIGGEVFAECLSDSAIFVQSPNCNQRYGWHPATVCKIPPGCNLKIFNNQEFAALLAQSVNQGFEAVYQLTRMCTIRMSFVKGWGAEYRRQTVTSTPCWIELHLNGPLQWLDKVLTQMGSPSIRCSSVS
The depositor's hits bear a star; i = inactive; . = no result shown; + = active, no number; [ ] = another dose, or the depositor's remark. A selection: hits, their analogues and other compounds. The true share with any hit is near 3.8%.

SMILES | ERb coact inh | ERa SRC1 pot | ERa SRC1 inh | Candida biofilm | Smad3 FoxH1 inh
Cc1cc(C)c2nc3c(c([C@H](O)[C@@H]4CCCCN4)c2c1)CC/C3=C\c1ccc(Cl)cc1 | . | . | . | . | 12
CCN(CC)c1ccc2cc(-c3nnc(-c4ccccc4)o3)c(=O)oc2c1 | 32 | 194 | 48 | 6 | -5
O=c1oc2ccccc2c(Nc2ccc3ccccc3c2)c1[N+](=O)[O-] | 18 | 54 | 71*[fluorescence artefact?] | 8 | 9
COc1ccccc1OCc1nnc(SCCN2CCOCC2)o1 | -7 | 148 | -6 | 7 | 2
N[C@@H](CSC1(c2ccc(Cl)cc2)c2ccccc2-c2ccccc21)C(=O)O | . | . | . | . | -9
Cc1cc(NC(=O)CS(=O)(=O)c2cn(Cc3ccccc3Cl)c3ccccc23)no1 | 14 | 660*[fluorescence artefact?] | 15 | 4 | -6
OC[C@H]1O[C@@H](O)[C@H](N=Cc2ccc3c(c2)OCO3)[C@@H](O)[C@@H]1O | . | . | . | . | -19
COc1ccccc1OCc1nnc(SCC(=O)c2cc(Cl)ccc2OC)o1 | -3 | 322*[fluorescence artefact?] | 1 | 0 | 3
CN(C1CCCCC1)S(=O)(=O)c1ccc(NC(=O)C2CCCCC2)cc1 | 7 | 101 | 9 | 2 | 3
COC(=O)c1ccc2c(=O)n(CCCCCC(=O)NCc3ccccn3)c(=O)[nH]c2c1 | -16 | 129 | -2 | 1 | 5
O=C(NC1CCN(Cc2ccccc2)CC1)C1CCN(c2nnc(-n3cccc3)s2)CC1 | 16 | 0 | 54*[fluorescence artefact?] | -5 | -3
Cc1ccc(C)n1-c1sccc1C(=O)O | 60* | 27 | 71*[fluorescence artefact?] | 1 | 2
Cc1nc(SCC(=O)NCCc2ccccc2)c2oc3ccccc3c2n1 | 7 | 264*[fluorescence artefact?] | 26 | 5 | 24
COC(=O)c1ccc(COc2ccc3c4c(c(=O)oc3c2)CCC4)o1 | 19 | 240*[fluorescence artefact?] | 37 | 1 | i
Cc1onc(-c2ccccc2Cl)c1C(=O)OCC(=O)Nc1ccc2c(c1)OCO2 | 5 | 111 | 7 | 25* | 1
CC1(C)CCCC2=C1CC1C(=O)N(O)C(=O)C1C2 (centres undefined) | 89* | 119 | 0 | -3 | -6
Nc1nc(-c2cccnc2)cc(-c2cc(-c3cccnc3)nc(N)n2)n1 | . | . | . | . | 1
Cc1[nH]n(-c2ccc([N+](=O)[O-])cc2)c(=O)c1N=Nc1nc2ccccc2s1 | 4 | 96 | 1 | 3 | -5
Cc1noc(NC(=O)Nc2ccccc2F)c1C#N | . | . | . | . | 6
CCOC(=O)C1=C(C)NC(=O)NC1c1ccco1 (centres undefined) | 66* | 61 | 48 | 4 | 8
COc1nnc(-c2ccc(C(=O)N3C[C@@H]4C[C@H](C3)c3cccc(=O)n3C4)cc2)c2ccccc12 | 16 | 340* | 29 | 9 | 6
CC1(C)CC(=O)c2sc(N3CCCCC3)nc2C1 | -6 | 117 | -5 | -6 | 6
Cc1c([C@H]2[C@@H](CC#N)C2(C)C)c2ccccc2n1C | 69* | 73 | 63*[fluorescence artefact?] | 7 | 12
N#Cc1c(SCC(N)=O)nc2c(c1-c1ccc(OCc3ccccc3)cc1)CCCC2 | -7 | +[fluorescence artefact?] | -13 | 3 | -124
COc1ccc2c(c1)[n+]([O-])c(/C(C)=N/NC(N)=S)c(C)[n+]2[O-] | . | . | . | . | 66*
SMILES | ERb coact inh | ERa SRC1 pot | ERa SRC1 inh | Candida biofilm | Smad3 FoxH1 inh
c1ccc2nc(-c3nc4ccccc4o3)ccc2c1 | -5 | 111 | -3 | 2 | 7
O=C(NCc1ccco1)c1ccc(Cn2c(=O)c3ccccc3n(Cc3cccc(F)c3)c2=O)cc1 | 47 | 24 | 67*[fluorescence artefact?] | 1 | -5
CC(C)CNC(=O)c1cccc(NC(=O)c2ccc(NC(=O)c3ccco3)cc2)c1 | 21 | 230*[fluorescence artefact?] | 38 | 6 | -20
Cc1cc(S(=O)(=O)N(C)CCc2ccccc2)ccc1-n1cnnn1 | 1 | 124 | 5 | 6 | 7
O=C(c1ccccc1F)N1CCN(S(=O)(=O)c2ccc(S(=O)(=O)N3CCCCC3)cc2)CC1 | 6 | 85 | 66*[fluorescence artefact?] | 6 | 6
O=S(=O)(c1ccccc1)N1CN2CN(C1)CN(S(=O)(=O)c1ccccc1)C2 | . | . | . | . | 4
CCN(CC)C(=O)C1CC(=O)N(c2ccc(F)c(Cl)c2)C1 (centres undefined) | 67*[fluorescence artefact?] | 101 | 4 | 9 | -16
Cc1cccc(N2CSC3=C(C#N)C(c4ccc(C)o4)CC(=O)N3C2)c1 (centres undefined) | 68*[fluorescence artefact?] | 60 | 83* | 10 | 8
CCC(=O)Nc1cc(OC)c(NC(=O)c2ccccc2)cc1OC | 53*[fluorescence artefact?] | 59 | 64*[fluorescence artefact?] | 10 | -3
COC(=O)c1ccccc1NC(=O)c1sc(N)nc1C | 4 | 103 | 10 | -2 | 3
CC(C)C(=O)C(C)(C)CCc1ccccn1 | . | . | . | . | 3
O=C(COC(=O)c1ccc(Cl)c(S(=O)(=O)N2CCCC2)c1)NC1CCCC1 | 17 | 88 | 12 | 4 | -2
Cc1nn(-c2ccccc2)c2nc(N)c(C#N)c(-c3ccc(F)cc3)c12 | 13 | 215*[fluorescence artefact?] | 13 | 4 | 2
NC(N)=NC(N)=Nc1ccc(C(=O)O)cc1 | . | . | . | . | 3
CCOc1ccc(NC(=O)NCCCn2c(C)nc3cc(C)c(C)cc32)cc1 | -13 | 88 | 0 | 7 | -1
COc1ccc(C2=Nn3c(nnc3-c3cccnc3)SC2)cc1 | 58*[fluorescence artefact?] | 99 | -10 | 11 | 7
Nc1nc2c(c(=O)[nH]1)CN(CCCN1CCOCC1)CN2 | . | . | . | . | 72*
CCOc1ccc(S(=O)(=O)NCc2ccco2)c2ccccc12 | 11 | 71 | 13 | 4 | 0
CN(C)CCN(c1ccccn1)c1ccccn1 | . | . | . | . | 17
CCOC(=O)c1sc(NC(=O)c2ccc3ncsc3c2)nc1C | 29 | 473* | 23 | 5 | 22
CC1=CC(=C2C(=O)c3ccccc3C2=O)C=C(C)O1 | 3 | 884*[fluorescence artefact?] | 8 | 4 | -10
Cc1nc2c(c(=O)n1CCC1=CCCCC1)c1nc3ccccc3nc1n2/N=C/c1ccco1 | 55* | 105 | 79*[fluorescence artefact?] | 5 | 3
NNC(=O)[C@@H](O)[C@H](O)[C@H](O)CO | . | . | . | . | 1
Cc1ccc(NC(=O)Cn2cnc3c(=O)n(C)c(=O)n(C)c32)c(C)c1 | -8 | 114 | -9 | 6 | 2
C[n+]1cccc(/C=C/c2ccc3cccc(O)c3n2)c1 | . | . | . | . | 40
SMILES | ERb coact inh | ERa SRC1 pot | ERa SRC1 inh | Candida biofilm | Smad3 FoxH1 inh
CCc1ccccc1NC(=O)c1cc2ncc(Br)cn2n1 | 54* | 81 | 60*[fluorescence artefact?] | 7 | 13
Cc1ccccc1C(=O)Nc1cccc(NC(=O)c2ccc(-c3ccc(Br)cc3)o2)c1 | 44 | 67 | 79*[fluorescence artefact?] | 4 | -1
CCOC(=O)c1ccc(Nc2ncnc3c2cnn3C)cc1 | 72*[fluorescence artefact?] | 111 | -3 | 6 | -6
O=C(Nc1nc2c(Cl)cccc2s1)c1ccc(Br)o1 | -8 | 535*[fluorescence artefact?] | -82 | 0 | -7
O=C(O)[C@@H]1[C@H]2C[C@H]([C@@H](Br)[C@H]2N2C(=O)CCC2=O)[C@@H]1C(=O)O | . | . | . | . | 12
Cc1ccc2c(c1)cc(CN(CCc1ccccc1)C(=O)N1CCOCC1)c1nnnn12 | -4 | 113 | 65*[fluorescence artefact?] | 9 | 9
